# The sample as a whole holds a higher share of hits than the screen did.
# mHTT CaM bind = disrupts binding of mutant huntingtin to calmodulin; AlphaScreen His-mHTT/GST-CaM binding, luminescence; inhibition, % at 15 µM; P42858; 3.6% of 190,000 active; AID 1671202;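 note: 0% = both proteins with DMSO and 100% = one protein alone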
# Pf apPOL inh = Pf-apPOL DNA polymerase inhibition | AID 1794808 | 0.25% of 210,000 active | Recombinant Pf-apPOL, molecular beacon fluorescence, 1.5 h | inhibition, % at 10 µM
# Numbers without * were called inactive; i = inactive; · = not tested or not shown; + = active, no number. Cut-off read from the data, not from the text of the source: active = inhibition above about 50%; inactive = the rest.
SMILES,mHTT CaM bind,Pf apPOL inh
Cc1oc2ccn(Cc3ccc(F)cc3)c(=O)c2c1C(=O)N1CCCCC1,59.3*,0.9
COc1ccccc1NCc1ccc([N+](=O)[O-])s1,31.4,10.6
CCOc1ccc(C(=O)N2CCN=C2N2CCC(C)CC2)cc1,3.6,-5.9
CCOc1ccc(-n2c(=O)c3sccc3n(CC(=O)c3cccc([N+](=O)[O-])c3)c2=O)cc1,8.0,-0.5
Cc1ccc(-c2cn3c(CC(=O)NCc4cccs4)csc3n2)cc1,51.9*,-20.8
CCOc1cc(S(=O)(=O)Nc2ncccc2C)ccc1Br,-4.5,-7.6
CN1CCC(O)(c2ccccc2)C(C)(C)C1 (stereo unspecified),-1.2,4.8
O=S(=O)(Nc1ccc(F)cc1)c1ccc2[nH]c3c(c2c1)CCCC3,97.7*,-4.1
Cc1ccc(NC(=O)c2cc(Cl)c(Cl)cc2C(=O)O)cc1C,1.0,-3.0
COc1ccc(C2/C=C\CN(CC(C)C)[C@@H](Cc3ccccc3)C(=O)N2Cc2ccc(F)cc2)cc1 (stereo partly specified),-3.7,-3.3
N#CC1=C(N)OC2=C(C(=O)CC(c3ccccc3)C2)C1c1ccsc1 (stereo unspecified),5.7,1.4
COc1ccc(Cl)cc1NC(=O)C1CCN(c2nccc3sccc23)CC1,100.3*,-3.0
CCNC(=O)C1CCCN(c2nc3ncn(CC(=O)Nc4ccccc4)c(=O)c3s2)C1 (stereo unspecified),-2.7,-3.1
CC(=O)Nc1ccc(C(=O)NCc2ccc(F)c(Cl)c2)c(N2CCCCC2)c1,98.7*,1.2
COc1ccc(C(NC(=O)CC(C)C)c2ccc3cccnc3c2O)cc1OC (stereo unspecified),24.0,-8.8
CC1CCN(c2ncc3c(n2)CCN(Cc2cccc(F)c2F)C3)CC1,74.4*,-3.3
O=C1N2CN(C3CCCCC3)CN=C2SC1(CO)CO,3.0,-2.7
CC(C)(C)OC(=O)N[C@@H](Cc1cnc[nH]1)C(=O)O,-2.4,·
CC(=NS(=O)(=O)c1ccc(C)cc1)N1CCOCC1,-2.9,4.3
NC(=O)c1c(N)sc2c1CCCCC2,64.3*,-9.8
CC(NC(=O)c1ccco1)C(=O)O (stereo unspecified),-0.2,1.0
CC(C)CNC(=O)C1CN(C(=O)c2ccc(F)cc2)CC1c1ccc(F)cc1 (stereo unspecified),4.2,-6.9
O=c1oc2ccc(O)cc2s1,27.0,·
O=C(NCCC(c1ccccc1)c1ccccc1)c1ccccc1[N+](=O)[O-],12.4,-5.4
CC(C)C(=O)N1CCC(Oc2ccccc2)CC1,2.1,7.4
SMILES,mHTT CaM bind,Pf apPOL inh
Cn1nc(COCc2ccccc2)c2c1CCN(C(=O)Cc1cccc(F)c1)C2,55.5*,-2.4
COC(=O)c1cnc2nc(C)ccc2c1Nc1ccc(C)cc1Cl,46.7,8.5
CC1(C)CC(=O)C2=C(C1)c1c(ccc3ncccc13)NC2c1ccc(Cl)cc1 (stereo unspecified),18.0,57.8*
Nc1ncnc(Sc2nc3ccccc3o2)c1[N+](=O)[O-],75.0*,2.1
CC(C)c1cc(C2CCCN2Cc2cc(Cl)ccc2O)on1 (stereo unspecified),-30.4,4.1
CC(=O)Nc1ccc(S(=O)(=O)n2nc(C)c(Sc3ccc(Cl)cc3)c2C)cc1,0.0,-6.6
Cc1nc2c(C(=O)N3CCCCC3)cnn2c(C)c1Cc1ccc(Cl)cc1,100.0*,1.6
O=C(O)c1ccc2c(c1)C(=O)N(c1cccc(Cl)c1Cl)C2=O,0.0,-2.4
CCOC1CCN(C(=O)Nc2ccccc2C)CC1,-5.4,-2.9
COCCNC(=O)c1cc(-c2cccc(C)c2)on1,-11.9,-2.2
Cc1nccn1-c1cc(C(F)(F)F)c(C#N)c2nc3ccccc3n12,0.0,8.5
O=C(CCCn1cccc1)Nc1ccc2c(c1)OCCO2,7.1,77.7*
CCn1ncc(Br)c1C(=O)Nc1cccc(C(=O)O)c1,0.0,-2.8
O=C(Nc1ccc(Br)cc1)c1ccc(C(=O)Nc2ccc(Br)cc2)nc1,4.0,4.8
Cc1ccc(C)n1-c1ccc(Br)cc1,·,-5.8
C=CS(=O)(=O)N(Cc1ccccc1)[C@H](CO)CC(C)C,-3.1,-6.5
O=C(Cn1nc2c(c1NC(=O)C1COc3ccccc3O1)CSC2)NCc1ccco1 (stereo unspecified),94.3*,20.0
COc1ccc(C2C3=C(CCCC3=O)Nc3nc(-c4cccc(C)c4)nn32)cc1OC (stereo unspecified),85.5*,-1.8
C=CCOc1ccc(/C=C2/C(=O)N(c3ccc(Cl)c(Cl)c3)N=C2C)cc1OC,6.0,-4.5
Cc1cc(Nc2ccc(Cl)cc2)n2nccc2n1,63.5*,-4.3
COc1cc(NC(=O)c2ccc(C)c(C)c2)cc(OC)c1,-10.9,4.1
Cc1cc(C2CCCN2C(=O)c2cc(-c3ccccc3)on2)on1 (stereo unspecified),-1.6,3.2
COc1ccc(SC[C@H](CC(C)C)N2CCN(CCc3ccccc3)CCC2=O)cc1,99.5*,-5.2
COc1ccc(C(=O)N2CCc3c(nc4cc(-c5ccccc5Cl)[nH]n4c3=O)C2)cn1,52.6*,-0.3
Cc1ccc(NC(=O)CN2CCC(c3nc(-c4cccc(F)c4)no3)CC2)c(Cl)c1,-7.6,-2.8
SMILES,mHTT CaM bind,Pf apPOL inh
Cc1ccc(NC(=O)C2CCCN(C(=O)c3cccc(Cl)c3)C2)cc1C (stereo unspecified),29.9,6.5
O=C(Cc1csc(NC(=O)c2cnccn2)n1)Nc1cccc(C(F)(F)F)c1,84.4*,8.1
O=C(NC1CC1)C1CN(C(=O)Nc2ccc(Cl)cc2)CC12CCOCC2 (stereo unspecified),0.6,4.9
Cn1nc(C(=O)NCc2ccccc2)c2c1CCN(C(=O)c1cccc(Cl)c1)C2,81.4*,-10.6
CCCn1c(C2CCN(S(=O)(=O)c3ccc(C(C)C)cc3)C2)nc2cccnc21 (stereo unspecified),13.9,0.1
CCc1ccccc1NC(=O)C1CC(=O)N(CCc2c[nH]c3ccc(Cl)cc23)C1 (stereo unspecified),87.7*,-2.9
CCC(=O)Nc1cccc(-c2noc(C3CCN(C(=O)c4sccc4C)CC3)n2)c1,15.0,-4.2
O=C(NC1CCCC1)c1nn2c(C(F)(F)F)cc(-c3ccco3)nc2c1Br,0.0,2.9
Cc1cccc(N2CCN(C(=O)c3c(C)sc4ccn(C)c(=O)c34)CC2)c1,36.5,2.0
Cn1c(C(=O)NC(C)(C)C)cc2c1CCN(Cc1cccc(F)c1)C2,15.8,-4.5
CC1Oc2ccccc2C=C1C=C1SC(=S)NC1=O (stereo unspecified),59.3*,-12.7
CN(C)CCCN(C(=O)Cc1ccccc1)c1nc2ccc(Br)cc2s1,100.2*,-5.5
O=[N+]([O-])c1ccc(-c2csc(=Nc3ccccc3)n2CCO)cc1,32.0,0.6
Cc1nc2c(C(=O)NCc3cccnc3)cnn2c(C)c1Cc1cccc(Br)c1,58.0*,-9.0
COc1ccc(OC)c(CN2CCc3nc(N4CCN(c5ccccn5)CC4)ncc3C2)c1,50.1*,-1.6
Cc1sc(NC(=O)c2nc3ccccc3s2)c(C#N)c1C,-0.8,7.1
COc1ccc(C2/C=C\CN(C(=O)c3ccccc3)[C@@H](Cc3ccccc3)C(=O)N2Cc2ccc(F)cc2)cc1 (stereo partly specified),87.3*,-3.4
O=C(NN1CCOCC1)c1cccc(Br)c1,3.0,-7.6
COc1cccc(Nc2ccc(-c3ccccc3)nn2)c1,·,-5.6
N#CC1=C(N)C(C#N)(C#N)C(c2ccc(Cl)cc2Cl)C2CCCC=C12 (stereo unspecified),49.0,2.3
COc1cc(/C=C2/NC(=O)N(Cc3ccc(Cl)cc3)C2=O)cc(Br)c1O,39.0,0.5
COc1cccc(C2CC(c3cccc(Cl)c3)n3ncnc3N2)c1 (stereo unspecified),4.6,0.6
